SENP7 inh: inhibitors of human SENP7 protease. recombinant SENP7, Z-RLRGG-aminoluciferin luminescence, 40 min. AID 434973. Q9BQF6. inhibition, % at 5 µM. 1.5% of 330,000 active;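 active = inhibition above about 50% at the single test dose, limit read from the data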
AHR act: activates the human aryl hydrocarbon receptor; AHR-responsive luciferase reporter cells, luminescence; 2.5% of 320,000 active; P35869; AID 2796; activation, % at 5 µM; in the data active = activation above about 47%
SENP8 block-1: inhibitors of human SENP8 protease. Q96LD8. purified SENP8, Z-RLRGG-aminoluciferin cleavage, luminescence. inhibition, % at 10 µM. 1.2% of 330,000 active; in the data active = inhibition above about 50%
EBI2 antag: EBI2 (human) antagonism. EBI2 beta-arrestin recruitment, luminescence, 7a,25-OHC stimulated. inhibition, % at 5 µM. 0.81% of 360,000 active; in the data active = inhibition above about 38%;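 also: enzyme fragment complementation signal reports receptor beta-arrestin coupling in cells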
SENP8 block-2: blocks human SENP8 cleavage of Nedd8 substrate; recombinant SENP8, Nedd8 substrate fluorescence; 0.64% of 360,000 active; inhibition, % at 20 µM; AID 602440; in the data active = inhibition mostly above about 40%, no sharp cut-off; inactive = mostly below about 27%
SENP6 block: blocks the human protease SENP6; Q9GZR1; inhibition, % at 10 µM; AID 2599; 1.8% of 330,000 active; Recombinant SENP6 catalytic domain, aminoluciferin luminescence;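 active = inhibition above about 50% at the single tested dose, limit read from the data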
Target sequence (Q9GZR1 628-1112 limits assumed): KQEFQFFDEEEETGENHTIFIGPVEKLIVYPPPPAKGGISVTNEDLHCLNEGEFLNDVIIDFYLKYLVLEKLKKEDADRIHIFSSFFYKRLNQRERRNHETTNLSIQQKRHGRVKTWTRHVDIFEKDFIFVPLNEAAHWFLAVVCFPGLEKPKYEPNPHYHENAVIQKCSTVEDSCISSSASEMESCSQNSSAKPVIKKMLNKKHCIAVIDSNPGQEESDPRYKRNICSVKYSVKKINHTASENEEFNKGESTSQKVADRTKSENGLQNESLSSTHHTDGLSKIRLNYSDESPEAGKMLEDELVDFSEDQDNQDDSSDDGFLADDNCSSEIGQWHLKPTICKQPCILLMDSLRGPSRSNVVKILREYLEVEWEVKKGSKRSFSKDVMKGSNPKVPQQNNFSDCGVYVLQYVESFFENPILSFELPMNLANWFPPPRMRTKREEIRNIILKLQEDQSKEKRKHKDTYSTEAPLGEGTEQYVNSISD
EBI2 conf: EBI2 (human) antagonism, single concentration confirmation; inhibition, % at 5 µM; shares compounds with EBI2 antag; AID 651997; EBI2 beta-arrestin luminescence, 7a,25-OHC antagonism; 29% of 2,400 active;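 active = inhibition of at least 50%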
EBI2 agonist: activates EBI2, counter-screen for EBI2 antagonists; shares compounds with EBI2 antag; EBI2-expressing cells, agonist mode, luminescence, 60 min; 0% vehicle, 100% 7α,25-dihydroxycholesterol control; activation, % at 5 µM; 2,400 tested, under 10 active; AID 652000;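 active = activation of at least 50%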
bGal cs: counter-screen for EBI2 antagonists: E. coli beta-galactosidase inhibition | shares compounds with EBI2 antag | purified beta-galactosidase, luminescent Galacton Star, 15 min | AID 652176 | 1% of 2,400 active | inhibition, % at 5 µM;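 active = replicate-average signal at least 3 plate SD below neutral wells, shown as high inhibition, flagging enzyme-inhibiting false positives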;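 also: higher means stronger loss of beta-gal luminescence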
Of the large screens only hits and unclear results are named; the others gave an inactive call (follow-up assays come after a bar, where shown). Only some compounds are listed: those with a hit (about 5% of all), similar ones and a draw of the others.

O=C1NC(=S)S/C1=C\c1coc2ccccc2c1=O	none
CCOc1ccc(OCC(O)CN2CCN(S(=O)(=O)c3cccc(C(F)(F)F)c3)CC2)cc1 (stereo unspecified)	EBI2 antag 77 (no result: SENP7 inh, AHR act, SENP8 block-1, SENP6 block) | EBI2 conf inactive | EBI2 agonist inactive | bGal cs inactive
CSc1ccc(CN(C)C(=O)c2cc3ccccc3o2)cc1	EBI2 antag 50 | EBI2 conf inactive | EBI2 agonist inactive | bGal cs inactive
O=C(c1ccc(Cl)cc1)N1CCN(CCOc2ccccc2)CC1	EBI2 antag 46 | EBI2 conf inactive | EBI2 agonist inactive | bGal cs inactive
Cc1ccc(OCCNC(=O)Cc2ccc(F)cc2)cc1	EBI2 antag 50 | EBI2 conf inactive | EBI2 agonist inactive | bGal cs inactive
O=C(COc1ccc(Cl)cc1)NCCSCc1cccc(Cl)c1	EBI2 antag 66.5 | EBI2 conf inactive | EBI2 agonist inactive | bGal cs inactive
COc1ccc(NC(=O)c2cc(-c3ccccc3)nc3c2cnn3C(C)C)c(OC)c1	none
CCNC(=S)NNC(=O)c1ccccc1OC(F)F	none
C[C@H](CO)N1C[C@H](C)[C@@H](CN(C)C(=O)Nc2ccccc2)Oc2c(NS(=O)(=O)c3cccs3)cccc2C1=O	none
CCOC(=O)C1CCN(C(=O)c2cc3c(s2)-c2ccccc2OC3)CC1	EBI2 antag 78.9 | EBI2 conf 74.1 | EBI2 agonist inactive | bGal cs inactive
Cc1cccc(N2C(=O)/C(=C\c3ccc(OC(F)F)cc3)c3ccccc3C2=O)c1	EBI2 antag 61.4 | EBI2 conf inactive | EBI2 agonist inactive | bGal cs inactive
COc1ccc2oc(C(=O)Nc3ccc(S(=O)(=O)N(C)C4CCN(C)CC4)cc3)c(C)c2c1	none
CC1(C)OC(=O)C(=Cc2ccc(-c3ccc(S(N)(=O)=O)cc3)o2)C(=O)O1	none
COc1ccc(OCCN2CCN(S(=O)(=O)c3ccccc3C(F)(F)F)CC2)cc1	EBI2 antag 60 | EBI2 conf 50 | EBI2 agonist inactive | bGal cs inactive
CCCCC(=O)NC(c1cccc([N+](=O)[O-])c1)c1c(OC(C)=O)ccc2ccccc12 (stereo unspecified)	EBI2 antag 39.0 | EBI2 conf inactive | EBI2 agonist inactive | bGal cs inactive
Cc1ccc(C(=O)Nc2cnc3ccccn3c2=O)cc1	none
Cc1nc(C)n(CCNS(=O)(=O)c2ccc(C)c(C)c2)n1	none
COc1ccc(C(=O)C(=NNc2ccccc2)c2ccc(OC)cc2)cc1	none (no result: SENP7 inh, AHR act, SENP8 block-1, SENP6 block)
Cn1cc(C=O)c2ccccc21	none
CC(CN1C(C)CCCC1C)OC(=O)c1ccccc1F (stereo unspecified)	none
O=C(/C=C/c1cccc(F)c1)c1ccc(N2CCOCC2)cc1	EBI2 antag 58 | EBI2 conf inactive | EBI2 agonist inactive | bGal cs inactive
CCS(=O)(=O)N1CCN(C(=O)c2ccc(-c3ccccc3)cc2)CC1	EBI2 antag 83 | EBI2 conf 56 | EBI2 agonist inactive | bGal cs inactive
CCN(CC)S(=O)(=O)c1ccc(N2CCCCC2)c(NC(=O)/C(C#N)=C/c2ccc(OC)cc2)c1	EBI2 antag 42 | EBI2 conf inactive | EBI2 agonist inactive | bGal cs inactive
N#Cc1ccc(Cn2c(-c3ccc(F)cc3)noc2=O)cc1	none
COc1cccc(NC(=O)C2CCC(CNS(=O)(=O)c3cccs3)CC2)c1 (stereo unspecified)	EBI2 antag 47 | EBI2 conf inactive | EBI2 agonist inactive | bGal cs inactive
CCOC(=O)C(Oc1ccc2c(-c3ccc(OC)cc3)cc(=O)oc2c1C)c1ccccc1 (stereo unspecified)	EBI2 antag 36 | EBI2 conf inactive | EBI2 agonist inactive | bGal cs inactive
COc1ccccc1C(=O)Nc1ccc(N2CCN(C(C)=O)CC2)cc1	none
O=C(N=C1SC2CS(=O)(=O)CC2N1CCc1ccccc1)C1CC1 (stereo unspecified)	none
Cc1ccc(C)c(N2CCN(C(=O)c3ccc4c(c3)c(C)c(C)n4C)CC2)c1	EBI2 antag 73 | EBI2 conf 58 | EBI2 agonist inactive | bGal cs inactive
OC(c1ccccc1)c1nc(-c2cccs2)cs1 (stereo unspecified)	none (no result: SENP7 inh, AHR act, SENP8 block-1, SENP6 block)
O=C(Nc1cc([N+](=O)[O-])ccc1N1CCOCC1)c1ccco1	none
Cc1ccc2oc(C(=O)N3CCC(O)(c4ccccc4)CC3)c(C)c2c1	EBI2 antag 84 | EBI2 conf 78 | EBI2 agonist inactive | bGal cs inactive
O=C(O)c1ccc2c(c1)S(=O)(=O)c1cc(N3CCN(c4cnccn4)CC3)ccc1C2=O	none (no result: SENP7 inh, AHR act, SENP8 block-1, SENP6 block)
O=C(NCCc1ccc(Cl)cc1)C1CCN(S(=O)(=O)c2ccc(Br)s2)CC1	EBI2 antag 51 | EBI2 conf inactive | EBI2 agonist inactive | bGal cs inactive
Cc1ccc(OCCNC(=O)c2cc(C(=O)NCCOc3ccc(C)cc3)cc([N+](=O)[O-])c2)cc1	EBI2 antag 47 | EBI2 conf inactive | EBI2 agonist inactive | bGal cs inactive
CC(C)(C)NC(=O)C1CCN(C(=O)c2ccc(-c3ccccc3)cc2)CC1	EBI2 antag 48 | EBI2 conf inactive | EBI2 agonist inactive | bGal cs inactive
NC(=S)N=Nc1c(O)[nH]c2ccccc12	none
CC(=O)Nc1cccc(N(C)S(C)(=O)=O)c1	none
Cn1cc(S(=O)(=O)Oc2ccccc2)c(=O)n(C)c1=O	none
Cn1cc(C(=O)Nc2ccc(F)c(Cl)c2)cn1	none
COc1ccccc1N1CCN(C(=O)c2cc3c(s2)-c2ccccc2OC3)CC1	EBI2 antag 84.9 | EBI2 conf 82.4 | EBI2 agonist inactive | bGal cs inactive
COc1cc(/C=N/n2cnn(Cc3ccccc3Cl)c2=S)cc(OC)c1OC	none
O=C(N/N=C/c1ccccn1)c1cc(-c2ccc(Cl)cc2)nc2ccccc12	AHR act 50, EBI2 antag 72 | EBI2 conf 78 | EBI2 agonist inactive | bGal cs inactive
Cc1ccc(-c2nnc(SCC(=O)NNC(=O)COc3cccc(C)c3)n2C)cc1	EBI2 antag 45 | EBI2 conf inactive | EBI2 agonist inactive | bGal cs inactive
CCn1c(SCc2ccc(Cl)cc2Cl)nc2nc3c(cc2c1=O)CCCC3	EBI2 antag 62.8 | EBI2 conf inactive | EBI2 agonist inactive | bGal cs inactive
